Laboratory results reported in PubChem BioAssay AID686996 (Broad Institute, 2013).
In all, about 350,000 compounds went through this assay and about 1,900 (0.54%) were called active. The sample holds actives, similar compounds and a random draw of the others, so the mix is not that of the screen. Unmarked numbers belong to inactive results.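 Rule for the calls: active = mean inhibition across replicates at least about 35%, with every replicate also reaching that limit (limit read from the data); inconclusive = only one of the two criteria met; inactive = neither criterion met.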

biological target: Caspase-6 (Homo sapiens) (UniProt P55212); test: inhibition of CASP6 peptide cleavage – biochemical, VEID-R110 fluorescence, single point, set 2, primary screen (AID 686996); conditions: purified caspase-6, Z-VEID-R110 cleavage fluorescence; at 12.5 µM; active compounds read high;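 note: 0% = median of neutral control wells and 100% = no fluorescence left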
Sequence (P55212 24-179 limits assumed): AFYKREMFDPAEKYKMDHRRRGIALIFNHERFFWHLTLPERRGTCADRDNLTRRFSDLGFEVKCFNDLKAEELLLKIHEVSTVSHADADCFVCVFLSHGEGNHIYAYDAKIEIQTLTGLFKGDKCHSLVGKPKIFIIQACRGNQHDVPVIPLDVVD
Sequence (P55212 194-293 limits assumed): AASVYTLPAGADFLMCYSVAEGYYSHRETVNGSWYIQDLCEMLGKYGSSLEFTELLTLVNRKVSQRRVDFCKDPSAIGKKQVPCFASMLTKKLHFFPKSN

Point of comparison: `C[C@@H]1CCCCO[C@H](CN(C)C)[C@H](C)CN([C@@H](C)CO)C(=O)c2cc(NC(=O)Cc3ccccc3)ccc2O1`, inhibition -0.443%. Against it:
- C[C@H](O)C#Cc1ccc2c(c1)O[C@@H](CN(C)Cc1cncnc1)[C@H](C)CN([C@H](C)CO)S2(=O)=O — lower, -2.4%
- O=C(C1CCCC1)N1CC(=O)N2[C@H](C1)[C@@H](c1ccc(-c3cccnc3)cc1)[C@@H]2CO — lower, -0.455%
- COCCNC(=O)CSc1nc(N)c(NC(=O)c2ccco2)c(=O)[nH]1 — higher, 2.38%
- Cc1ccc(NC(=O)OCCNC(=O)c2ccncc2)cc1 — higher, 2.78%
- C[C@@H]1CN([C@H](C)CO)C(=O)c2cc(-c3cccc(C(=O)N(C)C)c3)cnc2O[C@H]1CN(C)S(=O)(=O)c1ccc(F)cc1 — higher, 1.95%
- COc1ccc(OC)c(/C=C/C(=O)c2ccc3c(c2)OCO3)c1 — higher, 2%
- COc1cc(C(=O)NCC(c2ccco2)N2CCCC2)ccc1OCc1ccccc1 (stereo unspecified) — lower, -1.23%
- COc1cc(/C=C/C(=O)OCC(=O)NC(=O)NCc2ccccc2)ccc1OCC#N — higher, 0.201%
- COc1ccccc1CCNC(=O)C1CCN(C(=O)/C=C/c2ccccc2)CC1 — lower, -1.88%
- C[C@@H]1CN([C@H](C)CO)C(=O)Cc2cc(NC(=O)Cc3ccccc3)ccc2O[C@H]1CN(C)S(=O)(=O)c1cccs1 — lower, -1.84%
- CCCN1C[C@@H](C)[C@@H](OC)CN(C)C(=O)c2cc(NC(=O)NC3CCCCC3)ccc2OC[C@H]1C — higher, 0.443%
- C[C@H](CO)N1C[C@H](C)[C@H](CN(C)Cc2ccc(C(F)(F)F)cc2)Oc2ccc(NC(=O)CCCCCC(=O)Nc3ccccc3N)cc2CC1=O — higher, 1.34%
- O=C(N[C@H]1CC[C@H](CCNS(=O)(=O)c2ccc(F)cc2)O[C@H]1CO)C1CCCC1 — higher, 2.12%
- O=C(Nc1ccc(-c2ccccc2)cc1)[C@@H]1[C@@H](CO)[C@@H]2Cn3c(cccc3=O)[C@H]1N2Cc1ccncc1 — higher, 0.424%

For `COCCNC(=O)Nc1ccc2nc(-c3ccco3)c(-c3ccco3)nc2c1`, the inhibition was 79.9% (active).
`COC(=O)c1ccc(COc2ccc(/C=C/C(=O)c3ccc(OC)c(CSCC(=O)O)c3)cc2OC)cc1` was tested, and the inhibition was 41% (active).
In the case of `COc1ccc(C(=O)/C=C/c2ccc(-c3ccccc3)cc2)cc1CSCC(=O)O`, the inhibition is reported as 63.7% (active).
`Cc1cc(C)c(S(=O)(=O)NN=C2c3ccccc3[C@H]3Cc4csc[n+]4[C@@H]23)c(C)c1` was tested, and the inhibition was 85.1% (active).
For `C=C1c2c(Cl)ccc(O)c2C(O)=C2C(=O)[C@]3(O)C(O)=C(C(N)=O)C(=O)[C@@H](N(C)C)[C@@H]3[C@@H](O)C12` (stereo partly specified), the inhibition was 73.9% (active).
For `CN(C)[C@@H]1C(=O)C(C(N)=O)=C(O)[C@@]2(O)C(=O)C3=C(O)c4c(O)ccc(Cl)c4[C@@H](O)[C@H]3C[C@@H]12`, the inhibition was 49.5% (active).
